Source: PubChem BioAssay
Where “and” joins values, the source holds several entries; their conditions need not be identical. Equal values may be shown once. For part of these data: Potency and affinity values are given separately. Calls of active or inactive are those of the source. Unless noted, the rule behind the calls is not given here.

Legend:
[1] = antimalarial activity against Dd2 strain (AID 2302;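 active = growth inhibition above 50% at the single 2 µM test dose, taken to imply half-maximal potency below 2 µM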;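 note: 0% = DMSO untreated growth and 100% = chloroquine plus artemisinin killed control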); details: P. falciparum Dd2 in RBCs, LDH growth readout, 72 h; at 2 µM; stronger effect = higher value
[2] = HepG2 cytotoxicity, primary screen, cytotoxicity control for P. falciparum antimalarial project, cell-based, ATP luminescence (AID 2303;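 active = inhibition above 50%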;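 note: 0% = DMSO wells and 100% = digitonin-killed cells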); details: HepG2 viability, 24-48 h, at 10 µM, stronger effect = higher value
[3] = target: L-lactate dehydrogenase (Plasmodium falciparum (isolate CDC / Honduras)) (UniProt Q27743); experiment: PfLDH activity inhibition – cell lysate, 3D7 strain, counter-screen for P. falciparum growth inhibition project (AID 2304);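 note: 0% = vehicle and 100% = reference inhibitor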; details: P. falciparum 3D7 crude extract, LDH APAD/NBT absorbance; at 2 µM; stronger effect = higher value
[4] = inhibition of 3D7 malaria parasite growth – strain 3D7 (AID 2306);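 note: 0% = DMSO wells and 100% = chloroquine plus artemisinin control wells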; details: P. falciparum 3D7 erythrocytic growth, LDH absorbance, 72 h; at 2 µM; stronger effect = higher value
[5] = target: Calcium-dependent protein kinase 1 (Plasmodium falciparum (isolate 3D7)) (UniProt P62344); experiment: PfCDPK1 kinase inhibitors, biochemical, TCAMS library (AID 1159585; cut-off not given, nearly all actives have IC50 up to about 0.98 µM;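 note: inhibitors leave more ATP so luminescence rises with inhibition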); details: recombinant PfCDPK1, Kinase-Glo ATP depletion luminescence
[6] = target: Plasmodium falciparum protein kinase 6 (PK6, PF3D7_1337100) (UniProt Q8IDW1); experiment: PfPK6 kinase inhibitors, biochemical, TCAMS library (AID 1159586); details: recombinant PfPK6, Kinase-Glo ATP depletion luminescence
[7] = target: Protein kinase 7 (PK7), Plasmodium falciparum 3D7 (PF3D7_0213400) (UniProt Q7YTF7); experiment: inhibition of Plasmodium PK7 catalytic activity – biochemical, TCAMS antimalarial set, Kinase-Glo luminescence (AID 1159587); details: recombinant PfPK7, Kinase-Glo ATP depletion luminescence
[8] = target: Calcium-dependent protein kinase 4 (Plasmodium falciparum (isolate 3D7)) (UniProt Q8IBS5); experiment: PfCDPK4 kinase inhibitors, biochemical, TCAMS library (AID 1159588; cut-off not given, nearly all actives have IC50 up to about 0.91 µM); details: recombinant PfCDPK4, Kinase-Glo ATP depletion luminescence
Sequence of Calcium-dependent protein kinase 4 (Plasmodium falciparum (isolate 3D7)) (Q8IBS5 whole entry, looked up): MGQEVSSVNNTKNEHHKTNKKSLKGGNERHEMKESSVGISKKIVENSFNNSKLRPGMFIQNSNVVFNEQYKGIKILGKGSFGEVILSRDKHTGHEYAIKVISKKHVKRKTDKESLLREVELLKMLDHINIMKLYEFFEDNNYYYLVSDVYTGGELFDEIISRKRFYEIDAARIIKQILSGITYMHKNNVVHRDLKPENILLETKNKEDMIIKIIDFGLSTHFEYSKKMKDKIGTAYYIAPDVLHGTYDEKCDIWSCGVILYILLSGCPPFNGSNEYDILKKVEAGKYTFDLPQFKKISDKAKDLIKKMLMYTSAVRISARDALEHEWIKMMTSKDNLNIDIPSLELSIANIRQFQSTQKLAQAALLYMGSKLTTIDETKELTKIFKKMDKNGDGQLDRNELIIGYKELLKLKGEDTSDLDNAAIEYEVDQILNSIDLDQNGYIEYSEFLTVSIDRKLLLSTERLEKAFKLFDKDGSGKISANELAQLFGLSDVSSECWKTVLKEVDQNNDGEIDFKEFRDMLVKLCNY

Sequence of L-lactate dehydrogenase (Plasmodium falciparum (isolate CDC / Honduras)) (Q27743 whole entry, looked up): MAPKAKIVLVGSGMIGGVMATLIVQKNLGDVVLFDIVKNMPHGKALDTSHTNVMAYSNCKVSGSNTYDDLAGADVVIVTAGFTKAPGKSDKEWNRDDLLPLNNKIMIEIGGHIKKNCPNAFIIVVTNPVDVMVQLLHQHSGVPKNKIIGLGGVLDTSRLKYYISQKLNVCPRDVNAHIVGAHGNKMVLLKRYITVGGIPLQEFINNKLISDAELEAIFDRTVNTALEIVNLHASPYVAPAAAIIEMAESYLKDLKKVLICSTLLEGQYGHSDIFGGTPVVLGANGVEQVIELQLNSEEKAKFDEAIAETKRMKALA
Sequence of Calcium-dependent protein kinase 1 (Plasmodium falciparum (isolate 3D7)) (P62344 whole entry, looked up): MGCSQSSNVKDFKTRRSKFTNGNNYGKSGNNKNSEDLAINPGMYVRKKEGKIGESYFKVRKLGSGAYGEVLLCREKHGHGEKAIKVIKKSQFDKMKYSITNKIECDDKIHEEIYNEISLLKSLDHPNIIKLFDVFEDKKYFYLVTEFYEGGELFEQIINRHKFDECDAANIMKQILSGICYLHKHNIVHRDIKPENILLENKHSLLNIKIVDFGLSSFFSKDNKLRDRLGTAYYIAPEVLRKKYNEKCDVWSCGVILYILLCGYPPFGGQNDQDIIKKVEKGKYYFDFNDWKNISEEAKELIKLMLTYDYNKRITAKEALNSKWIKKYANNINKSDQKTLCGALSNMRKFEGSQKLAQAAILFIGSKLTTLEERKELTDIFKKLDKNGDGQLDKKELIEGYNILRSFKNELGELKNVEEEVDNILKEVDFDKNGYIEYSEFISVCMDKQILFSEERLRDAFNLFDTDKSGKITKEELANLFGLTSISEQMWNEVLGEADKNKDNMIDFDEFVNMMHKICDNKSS
Sequence of Plasmodium falciparum protein kinase 6 (PK6, PF3D7_1337100) (Q8IDW1 1-305): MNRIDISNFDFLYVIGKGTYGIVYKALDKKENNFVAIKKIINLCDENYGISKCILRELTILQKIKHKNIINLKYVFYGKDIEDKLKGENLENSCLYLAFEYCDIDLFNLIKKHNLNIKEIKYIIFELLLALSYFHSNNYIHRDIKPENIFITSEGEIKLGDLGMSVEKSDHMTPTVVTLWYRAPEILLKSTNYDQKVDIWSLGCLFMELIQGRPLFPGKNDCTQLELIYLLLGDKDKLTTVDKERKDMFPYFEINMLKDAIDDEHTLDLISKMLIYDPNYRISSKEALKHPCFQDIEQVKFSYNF
Sequence of Protein kinase 7 (PK7), Plasmodium falciparum 3D7 (PF3D7_0213400) (Q7YTF7 1-343): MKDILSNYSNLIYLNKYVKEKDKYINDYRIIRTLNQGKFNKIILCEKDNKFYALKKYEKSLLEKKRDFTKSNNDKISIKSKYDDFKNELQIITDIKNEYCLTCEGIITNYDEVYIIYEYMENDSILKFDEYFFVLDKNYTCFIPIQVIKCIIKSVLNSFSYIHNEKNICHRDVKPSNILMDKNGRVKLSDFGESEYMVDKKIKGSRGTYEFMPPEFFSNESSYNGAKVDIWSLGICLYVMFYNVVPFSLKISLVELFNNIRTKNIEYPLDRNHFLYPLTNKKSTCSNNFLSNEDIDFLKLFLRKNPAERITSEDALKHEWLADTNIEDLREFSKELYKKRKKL

CC(C)(C)c1ccc(N2C(N)=NC(N)=NC2(C)C)cc1
inactive: growth inhibition [1] -2% | inhibition [2] 27% | inhibition [3] -2% | outcome [5] | outcome [6] | outcome [7] | outcome [8]
active: growth inhibition [4] 93%

CC(C)C(C)(C#N)NC(=O)CSc1nc2ccc([N+](=O)[O-])cc2s1 (configuration not stated)
inactive: inhibition [2] -11% | inhibition [3] 3% | outcome [5] | outcome [6] | outcome [7] | outcome [8]
active: growth inhibition [1] 81% | growth inhibition [4] 95%

COc1cccc(NC(=O)c2ccc(NCCCN3CC(C)CC(C)C3)c([N+](=O)[O-])c2)c1 (configuration not stated)
inactive: inhibition [2] 14% | inhibition [3] -4% | outcome [5] | outcome [6] | outcome [7] | outcome [8]
active: growth inhibition [1] 68% | growth inhibition [4] 100%

CN(C)CCCOc1ccc(CCCCc2ccc(Cl)cc2C(=O)c2ccccc2)cc1
active: growth inhibition [4] 92%
inactive: growth inhibition [1] 8% | inhibition [2] 8% | inhibition [3] -7% | outcome [5] | outcome [6] | outcome [7] | outcome [8]

O=C(C=Cc1cn(-c2ccccc2)nc1-c1cccs1)N1CCN(c2ccncc2)CC1
inactive: inhibition [2] 31% | inhibition [3] 1% | outcome [5] | outcome [6] | outcome [7] | outcome [8]
active: growth inhibition [1] 61% | growth inhibition [4] 100%

CCN(CC(C)O)C(=O)c1ccc(-c2ccc(-c3nc4c(C)cccc4[nH]3)cc2)cc1 (configuration not stated)
inactive: growth inhibition [1] 13% | inhibition [2] 18% | inhibition [3] -5% | outcome [5] | outcome [6] | outcome [7] | outcome [8]
active: growth inhibition [4] 94%

Cn1nccc1C(=O)NCCNCc1ccc(-c2ccc(-c3nc4ccc(C(F)(F)F)cc4[nH]3)cc2)cc1
active: growth inhibition [1] 99% | growth inhibition [4] 100%
inactive: inhibition [2] 35% | inhibition [3] -2% | outcome [5] | outcome [6] | outcome [7] | outcome [8]

CCCCCCN1CCCN(Cc2ccc(C(=O)Nc3ccc(CC)cc3)cc2)CC1
inactive: inhibition [3] 2% | outcome [5] | outcome [6] | outcome [7] | outcome [8]
active: growth inhibition [1] 50% | inhibition [2] 53% | growth inhibition [4] 97%

CC(CNC(=O)c1cc2c(Cl)cc(Cl)cc2[nH]1)CNc1cc(=O)c2ccccc2[nH]1 (configuration not stated)
inactive: growth inhibition [1] 11% | inhibition [2] 11% | inhibition [3] 5% | outcome [5] | outcome [6] | outcome [7] | outcome [8]
active: growth inhibition [4] 97%

O=C(NCC1CCN(Cc2ccc(F)cc2)C1)c1cc(-c2cccc(C(F)(F)F)c2)cs1 (configuration not stated)
inactive: growth inhibition [1] 18% | inhibition [2] 38% | inhibition [3] -2% | outcome [5] | outcome [6] | outcome [7] | outcome [8]
active: growth inhibition [4] 93%

COc1cc(C(F)(F)F)c2cc(CNCCCNc3nc4ccccc4[nH]3)[nH]c2c1
inactive: growth inhibition [1] 0% | inhibition [3] -6% | outcome [5] | outcome [6] | outcome [7] | outcome [8]
active: inhibition [2] 60% | growth inhibition [4] 101%

O=C(Nc1ccc(-c2cccc(-c3nc4ccc(C(F)(F)F)cc4[nH]3)c2)cc1)c1cccnc1
active: inhibition [2] 74% | growth inhibition [4] 100%
inactive: growth inhibition [1] 24% | inhibition [3] -5% | outcome [5] | outcome [6] | outcome [7] | outcome [8]

N#CC(CC(=O)c1ccc(Cl)cc1)c1cccc(F)c1 (configuration not stated)
active: growth inhibition [4] 97%
inactive: growth inhibition [1] 4% | inhibition [2] 5% | inhibition [3] 4% | outcome [5] | outcome [6] | outcome [7] | outcome [8]

CC1(CCc2ccccc2)N=C(N)N=C(N)C1c1ccc(Cl)c(Cl)c1 (configuration not stated)
inactive: growth inhibition [1] 39% | inhibition [2] 19% | inhibition [3] -8% | outcome [5] | outcome [6] | outcome [7] | outcome [8]
active: growth inhibition [4] 98%

c1ccc(Oc2cccc(Nc3ccnc4ccccc34)c2)cc1
inactive: growth inhibition [1] 14% | inhibition [2] 48% | inhibition [3] 6% | outcome [5] | outcome [6] | outcome [7] | outcome [8]
active: growth inhibition [4] 95%

Cc1ccc(CN2CCN(Cc3cccc(NC(=O)c4cccs4)c3)CC2)cc1C
inactive: inhibition [2] 41% | inhibition [3] 2% | outcome [5] | outcome [6] | outcome [7] | outcome [8]
active: growth inhibition [1] 68% | growth inhibition [4] 96%

COc1ccc(CCn2c(=N)c(C(=O)NCc3cccnc3)cc3c(=O)n4cccc(C)c4nc32)cc1
active: growth inhibition [4] 92%
inactive: growth inhibition [1] 12% | inhibition [2] 5% | inhibition [3] 0% | outcome [5] | outcome [6] | outcome [7] | outcome [8]

COc1cc(F)c2ncc(Cl)c([C@H](O)CN3CCC(NCc4cc5c(cn4)OCCO5)CC3)c2c1
active: growth inhibition [4] 102%
inactive: growth inhibition [1] 49% | inhibition [2] 10% | inhibition [3] 4% | outcome [5] | outcome [6] | outcome [7] | outcome [8]

COc1cc2c(cc1S(=O)(=O)c1ccc(NC(=O)c3cc4ccccc4s3)cc1)CCN(C)CC2
active: growth inhibition [1] 88% | growth inhibition [4] 100%
inactive: inhibition [2] 21% | inhibition [3] 2% | outcome [5] | outcome [6] | outcome [7] | outcome [8]

CNCCNCc1cccc(-c2ccc(-c3nc4ccc(C(F)(F)F)cc4[nH]3)cc2)c1
inactive: inhibition [2] 21% | inhibition [3] -5% | outcome [5] | outcome [6] | outcome [7] | outcome [8]
active: growth inhibition [1] 92% | growth inhibition [4] 100%

CCC(CC(NCCCCNC(=O)c1ccc(NC(=O)c2ccc(Cl)cc2)cc1)c1ccccc1)c1ccccc1OC (configuration not stated)
active: growth inhibition [1] 76% and 56% | growth inhibition [4] 100% and 89%
inactive: inhibition [2] 23% and 10% | inhibition [3] -1% and 1% | outcome [5] | outcome [6] | outcome [7] | outcome [8]

CC(C)(CNC(=O)[C@@H]1CCCN(Cc2ccc(Cl)cc2)C1)c1nc(-c2ccc(Cl)c(O)c2)c(-c2ccncc2)[nH]1
active: inhibition [2] 66% | growth inhibition [4] 97%
inactive: growth inhibition [1] 37% | inhibition [3] -2% | outcome [5] | outcome [6] | outcome [7] | outcome [8]

O=C(Cn1cc(C=C2SC(=NC3CCCC3)N(C3CCCC3)C2=O)c2ccccc21)N1CCCC1
inactive: inhibition [2] 5% | inhibition [3] -1% | outcome [5] | outcome [6] | outcome [7] | outcome [8]
active: growth inhibition [1] 100% | growth inhibition [4] 100%

CN1CCN(c2cccc(-c3nnc(-c4cccc(OCC(=O)NCc5ccc(C(F)(F)F)cc5)c4)o3)c2)CC1
inactive: inhibition [2] 10% | inhibition [3] -4% | outcome [5] | outcome [6] | outcome [7] | outcome [8]
active: growth inhibition [1] 86% | growth inhibition [4] 98%

CCCS(=O)(=O)N1CCC(CO)(Cc2ccccc2C(F)(F)F)CC1
active: growth inhibition [1] 57% | growth inhibition [4] 97%
inactive: inhibition [2] -1% | inhibition [3] -2% | outcome [5] | outcome [6] | outcome [7] | outcome [8]

CCN(CC)C(=NCCCCCCN=C(NC(N)=NCc1cccc(Cl)c1)N(CC)CC)NC(N)=NCc1cccc(Cl)c1
active: growth inhibition [1] 99% | growth inhibition [4] 99%
inactive: inhibition [2] 17% | inhibition [3] -8% | outcome [5] | outcome [6] | outcome [7] | outcome [8]

Cc1cc(NN=Cc2ccc(Cl)cc2)c2ccccc2n1
active: growth inhibition [1] 87% | growth inhibition [4] 100%
inactive: inhibition [2] 5% | inhibition [3] -3% | outcome [5] | outcome [6] | outcome [7] | outcome [8]

CC(C)(C)OC(=O)N(Cc1cc(-n2nnnc2C(F)(F)F)ccc1O)[C@H]1CCCN(C(=O)OC(C)(C)C)[C@H]1c1ccccc1
inactive: inhibition [2] 14% | inhibition [3] -5% | outcome [5] | outcome [6] | outcome [7] | outcome [8]
active: growth inhibition [1] 66% | growth inhibition [4] 98%

CC(C)(C)C1CCc2nc(N)nc(N)c2C1 (configuration not stated)
active: inhibition [2] 69% | growth inhibition [4] 94%
inactive: growth inhibition [1] 38% | inhibition [3] 6% | outcome [5] | outcome [6] | outcome [7] | outcome [8]

CN1CCC(NCc2ccc(-c3ccc(S(=O)(=O)NC4CCC4)s3)cc2)CC1
inactive: growth inhibition [1] 31% | inhibition [2] 31% | inhibition [3] 1% | outcome [5] | outcome [6] | outcome [7] | outcome [8]
active: growth inhibition [4] 92%

Cc1cccc(C=NNc2cc(C)nc3ccc(F)cc23)n1
active: growth inhibition [4] 95%
inactive: growth inhibition [1] 45% | inhibition [2] 1% | inhibition [3] 3% | outcome [5] | outcome [6] | outcome [7] | outcome [8]

COc1ccc2nccc([C@@H](O)CN3CCC(NCc4ccc5c(c4)nnn5C(C)C)CC3)c2c1
inactive: growth inhibition [1] 40% | inhibition [2] 15% | inhibition [3] 0% | outcome [5] | outcome [6] | outcome [7] | outcome [8]
active: growth inhibition [4] 100%

COc1ccc(-c2cccc(NC(=O)c3cccc(Cl)c3)c2)cc1CN1CCNCC1
active: growth inhibition [1] 52% | growth inhibition [4] 101%
inactive: inhibition [2] 29% | inhibition [3] 9% | outcome [5] | outcome [6] | outcome [7] | outcome [8]

CC(=O)Nc1ccc(OCCN(Cc2ccccc2C(F)(F)F)c2ccc(C#N)c(C(F)(F)F)c2)cc1
active: growth inhibition [1] 81% | growth inhibition [4] 101%
inactive: inhibition [2] 8% | inhibition [3] 0% | outcome [5] | outcome [6] | outcome [7] | outcome [8]

COc1c(C2CCN(CCCCNC(=O)c3noc(-c4ccc(C#N)cc4)n3)CC2)ccc2c1CCCC2
active: growth inhibition [4] 99%
inactive: growth inhibition [1] -2% | inhibition [2] 32% | inhibition [3] -1% | outcome [5] | outcome [6] | outcome [7] | outcome [8]

c1ccc(CN2CCC(NCc3ccc(-c4ccc(CNC5CCCC5)cc4)cc3)CC2)cc1
active: growth inhibition [1] 98% | growth inhibition [4] 101%
inactive: inhibition [2] 24% | inhibition [3] -4% | outcome [5] | outcome [6] | outcome [7] | outcome [8]

O=C(Nc1cccc(CN2CCN(Cc3ccc(O)cc3)CC2)c1)c1ccc(Cl)c(Cl)c1
active: growth inhibition [1] 95% | growth inhibition [4] 102%
inactive: inhibition [2] 30% | inhibition [3] 2% | outcome [5] | outcome [6] | outcome [7] | outcome [8]

CCCC(C)Nc1nc(C)cc(N[C@@H](CC(C)C)C(=O)NCc2ccc(C)cc2)n1 (some centres not stated)
active: growth inhibition [1] 51% | growth inhibition [4] 98%
inactive: inhibition [2] 16% | inhibition [3] -1% | outcome [5] | outcome [6] | outcome [7] | outcome [8]

C[C@H](Cc1ccc(C[C@@H](C)NCC(O)c2cc(Cl)c(N)c(Cl)c2)cc1)NCC(O)c1cc(Cl)c(N)c(Cl)c1 (some centres not stated)
active: growth inhibition [1] 50% | growth inhibition [4] 98%
inactive: inhibition [2] 26% | inhibition [3] -3% | outcome [5] | outcome [6] | outcome [7] | outcome [8]
